“And” between values parts separate entries of the source, which are not always exact repeats. Identical values can stand only once. The whole screen tested about 5,500 compounds, of which about 2,000 (36%) were called active. Not shown: some 18% with an inconclusive outcome. Rule as the data show it: active = normalized growth mostly below about 0.91 (no sharp cut-off); inconclusive = no clear call, values can overlap the other calls; inactive = mostly above about 0.92. This is one part of the list.
Test: chemical genetic growth profiling, strain panel (AID 1159580);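 also: tested at 20 µM; growth read once vehicle control cultures reached saturation at 30 °C; 1 = growth at the plate median or of vehicle wells; lower values mean less growth of the strain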
Conditions: S. cerevisiae deletion strains, growth OD

Measured: normalized growth

C=C1C2CC[C@@]3(C)[C@H](c4ccoc4)OC(=O)C[C@]13O[C@H]1CC(O)C(C)(C)C(CC(=O)OC)[C@@]21C (stereo not given in full)
inactive: locus YAL021C, strain ccr4, stronger effect = lower value 0.962 | locus YAL026C, strain drs2, stronger effect = lower value 0.934 | locus YAL030W, strain snc1, stronger effect = lower value 0.949 | locus YBL061C, strain skt5, stronger effect = lower value 0.984 | locus YBR009C, strain hhf1, stronger effect = lower value 0.972 | locus YBR021W, strain FUR4, stronger effect = lower value 0.991 | locus YBR023C, strain chs3, stronger effect = lower value 0.981 | locus YBR171W, strain sec66, stronger effect = lower value 0.98 | locus YBR229C, strain ROT2, stronger effect = lower value 0.995 | locus YBR231C, strain swc5, stronger effect = lower value 0.974 | locus YBR279W, strain paf1, stronger effect = lower value 0.978 | locus YCL011C, strain gbp2, stronger effect = lower value 0.984 | locus YCL016C, strain dcc1, stronger effect = lower value 0.983 | locus YCL029C, strain bik1, stronger effect = lower value 1.01 | locus YCL061C, strain MRC1, stronger effect = lower value 0.989 | locus YCL069W, strain vba3, stronger effect = lower value 0.979 | locus YCR088W, strain abp1, stronger effect = lower value 0.977 | locus YDL005C, strain med2, stronger effect = lower value 0.952 | locus YDL035C, strain GPR1, stronger effect = lower value 0.999 | locus YDL040C, strain nat1, stronger effect = lower value 0.982 | locus YDL074C, strain BRE1, stronger effect = lower value 0.999 | locus YDL101C, strain DUN1, stronger effect = lower value 0.999 | locus YDL185W, strain tfp1, stronger effect = lower value 1.02 | locus YDL192W, strain arf1, stronger effect = lower value 1.01 | locus YDR001C, strain nth1, stronger effect = lower value 0.962 | locus YDR069C, strain doa4, stronger effect = lower value 0.957 | locus YDR101C, strain arx1, stronger effect = lower value 1.01 | locus YDR137W, strain rgp1, stronger effect = lower value 0.938 | locus YDR150W, strain NUM1, stronger effect = lower value 0.98 | locus YDR159W, strain sac3, stronger effect = lower value 0.936 | locus YDR162C, strain NBP2, stronger effect = lower value 1.01 | locus YDR195W, strain ref2 0.937 | locus YDR297W, strain sur2, stronger effect = lower value 0.965 | locus YDR318W, strain mcm21, stronger effect = lower value 1.02 | locus YDR334W, strain swr1, stronger effect = lower value 0.966 | locus YDR335W, strain msn5, stronger effect = lower value 0.967 | locus YDR388W, stronger effect = lower value 1 | locus YDR392W, strain spt3, stronger effect = lower value 0.97 | locus YDR502C, strain sam2, stronger effect = lower value 1 | locus YEL003W, strain gim4, stronger effect = lower value 0.975 | locus YEL037C, strain rad23, stronger effect = lower value 0.976 | locus YEL061C, strain CIN8 (second series), stronger effect = lower value 0.966 | locus YEL061C, strain CIN8, stronger effect = lower value 1.05 | locus YER015W, strain faa2, stronger effect = lower value 0.985 | locus YER016W, strain bim1, stronger effect = lower value 0.967 | locus YER110C, stronger effect = lower value 1.02 | locus YER111C, strain swi4, stronger effect = lower value 0.988 | locus YER155C, strain BEM2 (second series), stronger effect = lower value 0.955 | locus YER155C, strain BEM2, stronger effect = lower value 1 | locus YER167W, strain BCK2, stronger effect = lower value 1 | locus YFR010W, strain ubp6, stronger effect = lower value 0.965 | locus YGL078C, strain dbp3, stronger effect = lower value 1.02 | locus YGL086W, strain mad1, stronger effect = lower value 1.02 | locus YGL167C, strain pmr1, stronger effect = lower value 0.963 | locus YGL173C, strain kem1, stronger effect = lower value 0.961 | locus YGL227W, strain vid30, stronger effect = lower value 0.986 | locus YGL240W, strain doc1, stronger effect = lower value 0.97 | locus YGL248W, strain PDE1, stronger effect = lower value 1.01 | locus YGL253W, strain hxk2, stronger effect = lower value 0.972 | locus YGR135W, strain pre9, stronger effect = lower value 1.01 | locus YGR252W, strain gcn5, stronger effect = lower value 1.02 | locus YHR013C, strain ard1, stronger effect = lower value 0.939 | locus YHR027C, strain rpn1, stronger effect = lower value 0.967 | locus YHR030C, strain SLT2, stronger effect = lower value 1.01 and 0.963 | locus YHR079C, strain IRE1 (second series), stronger effect = lower value 1.01 | locus YHR079C, strain IRE1, stronger effect = lower value 0.973 | locus YHR094C, strain hxt1, stronger effect = lower value 1.01 | locus YHR129C, strain ARP1, stronger effect = lower value 1 | locus YHR142W, strain chs7, stronger effect = lower value 0.986 | locus YHR200W, strain rpn10, stronger effect = lower value 0.993 | locus YIL066C, strain RNR3, stronger effect = lower value 0.997 | locus YIL073C, strain SPO22, stronger effect = lower value 1.06 | locus YIL125W, strain kgd1, stronger effect = lower value 1.01 | locus YIR030C, strain dcg1, stronger effect = lower value 1.01 | locus YJL092W, strain hpr5, stronger effect = lower value 0.975 | locus YJL095W, strain BCK1 (second series), stronger effect = lower value 0.956 | locus YJL095W, strain BCK1, stronger effect = lower value 1.01 and 0.974 | locus YJL115W, strain asf1, stronger effect = lower value 0.937 | locus YJL129C, strain trk1, stronger effect = lower value 0.963 | locus YJL134W, strain LCB3, stronger effect = lower value 1.01 | locus YJL154C, strain vps35, stronger effect = lower value 0.973 | locus YJL164C, strain tpk1, stronger effect = lower value 0.972 | locus YJL166W, strain qcr8, stronger effect = lower value 0.97 | locus YJL168C, strain set2, stronger effect = lower value 1.01 | locus YJL187C, strain SWE1 (second series), stronger effect = lower value 1

Reference: PubChem BioAssay AID1159580 (chemical genetic matrix, 2015)
